Source: PubChem BioAssay AID1159580 (chemical genetic matrix, 2015)
About 2,000 (36%) of roughly 5,500 compounds were called active. Inconclusive results (about 18%) are left out. Rule as the data show it: active = normalized growth mostly below about 0.91 (no sharp cut-off); inconclusive = no clear call, values can overlap the other calls; inactive = mostly above about 0.92. The list shows a part of the results.

Assay: chemical genetic growth profiling, strain panel (AID 1159580);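 also: tested at 20 µM; growth read once vehicle control cultures reached saturation at 30 °C; 1 = growth at the plate median or of vehicle wells; lower values mean less growth of the strain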
Conditions: S. cerevisiae deletion strains, growth OD

Measured: normalized growth

COC1=CC(=O)C(C(=O)c2ccccc2)=CC1=O
inactive: locus YAL021C, strain ccr4, active compounds read low 1.01 | locus YAL026C, strain drs2, active compounds read low 0.992 | locus YAL030W, strain snc1, active compounds read low 0.993 | locus YBL061C, strain skt5, active compounds read low 1.01 | locus YBR009C, strain hhf1, active compounds read low 0.977 | locus YBR023C, strain chs3, active compounds read low 0.988 | locus YBR171W, strain sec66, active compounds read low 0.978 | locus YBR231C, strain swc5, active compounds read low 0.972 | locus YBR279W, strain paf1, active compounds read low 0.991 | locus YCL011C, strain gbp2, active compounds read low 0.971 | locus YCL016C, strain dcc1, active compounds read low 0.977 | locus YCL061C, strain MRC1, active compounds read low 0.978 | locus YCL069W, strain vba3, active compounds read low 0.996 | locus YCR088W, strain abp1, active compounds read low 0.987 | locus YDL005C, strain med2, active compounds read low 0.966 | locus YDL040C, strain nat1, active compounds read low 0.981 | locus YDR001C, strain nth1, active compounds read low 0.964 | locus YDR069C, strain doa4, active compounds read low 0.965 | locus YDR137W, strain rgp1, active compounds read low 0.938 | locus YDR159W, strain sac3, active compounds read low 0.949 | locus YDR195W, strain ref2 0.964 | locus YDR297W, strain sur2, active compounds read low 0.967 | locus YDR334W, strain swr1, active compounds read low 0.96 | locus YDR335W, strain msn5, active compounds read low 0.97 | locus YDR392W, strain spt3, active compounds read low 0.98 | locus YEL003W, strain gim4, active compounds read low 0.976 | locus YEL037C, strain rad23, active compounds read low 0.986 | locus YEL061C, strain CIN8 (second series), active compounds read low 0.98 | locus YER015W, strain faa2, active compounds read low 0.98 | locus YER016W, strain bim1, active compounds read low 0.974 | locus YER111C, strain swi4, active compounds read low 0.973 | locus YER155C, strain BEM2 (second series), active compounds read low 0.975 | locus YFR010W, strain ubp6, active compounds read low 0.993 | locus YGL167C, strain pmr1, active compounds read low 0.975 | locus YGL173C, strain kem1, active compounds read low 1 | locus YGL227W, strain vid30, active compounds read low 0.986 | locus YGL240W, strain doc1, active compounds read low 0.955 | locus YGL253W, strain hxk2, active compounds read low 0.987 | locus YHR013C, strain ard1, active compounds read low 0.967 | locus YHR027C, strain rpn1, active compounds read low 0.966 | locus YHR030C, strain SLT2, active compounds read low 1.02 | locus YHR079C, strain IRE1, active compounds read low 1.02 | locus YHR142W, strain chs7, active compounds read low 0.996 | locus YJL092W, strain hpr5, active compounds read low 0.968 | locus YJL095W, strain BCK1 (second series), active compounds read low 0.971 | locus YJL095W, strain BCK1, active compounds read low 1.02 | locus YJL115W, strain asf1, active compounds read low 0.956 | locus YJL129C, strain trk1, active compounds read low 0.941 | locus YJL154C, strain vps35, active compounds read low 0.974 | locus YJL164C, strain tpk1, active compounds read low 0.988 | locus YJL166W, strain qcr8, active compounds read low 1.01 | locus YJR066W, strain TOR1, active compounds read low 0.94 | locus YKL160W, strain elf1, active compounds read low 0.991 | locus YKR026C, strain gcn3, active compounds read low 0.993 | locus YKR091W, strain srl3, active compounds read low 0.97 | locus YLL001W, strain dnm1, active compounds read low 0.972 | locus YLL026W, active compounds read low 1 | locus YLL041C, strain sdh2, active compounds read low 0.98 | locus YLR027C, strain aat2, active compounds read low 0.976 | locus YLR113W, strain HOG1, active compounds read low 1.02 | locus YLR221C, strain rsa3, active compounds read low 0.988 | locus YLR258W, strain gsy2, active compounds read low 0.997 | locus YLR262C, strain YPT6 (second series), active compounds read low 0.975 | locus YLR320W, strain mms22, active compounds read low 0.981 | locus YLR342W, strain FKS1, active compounds read low 0.983 | locus YLR357W, strain rsc2, active compounds read low 0.946 | locus YLR370C, strain arc18, active compounds read low 0.959 | locus YLR384C, strain iki3, active compounds read low 0.979 | locus YML120C, strain ndi1, active compounds read low 1 | locus YMR058W, strain fet3, active compounds read low 0.966 | locus YMR125W, strain sto1, active compounds read low 0.987 | locus YMR129W, active compounds read low 1 | locus YMR205C, strain PFK2, active compounds read low 1 | locus YMR231W, strain pep5, active compounds read low 0.991 | locus YNL071W, strain lat1, active compounds read low 0.985 | locus YNL183C, strain NPR1, active compounds read low 0.969 | locus YNL209W, strain ssb2, active compounds read low 0.977 | locus YNL248C, strain rpa49, active compounds read low 0.992 | locus YNL322C, strain KRE1 (second series), active compounds read low 0.965 | locus YNR049C, strain mso1, active compounds read low 0.964 | locus YOR001W, strain rrp6, active compounds read low 0.975 | locus YOR070C, strain gyp1, active compounds read low 0.977 | locus YOR080W, strain dia2, active compounds read low 1 | locus YOR083W, strain WHI5, active compounds read low 0.991 | locus YOR106W, strain vam3, active compounds read low 0.992 | locus YOR231W, strain MKK1, active compounds read low 1.04 | locus YOR265W, strain rbl2, active compounds read low 0.986 | locus YOR270C, strain vph1, active compounds read low 1.01 | locus YOR290C, strain snf2, active compounds read low 0.965 | locus YPL051W, strain arl3, active compounds read low 0.984 | locus YPL078C, strain atp4, active compounds read low 0.975 | locus YPL106C, strain sse1, active compounds read low 0.927 | locus YPL240C, strain hsp82, active compounds read low 0.977 | locus YPL256C, strain CLN2, active compounds read low 1.04
